What all share (test): DAPPL (digital affinity profiling via proximity ligation, sequencing); 10 mM Tris-HCl pH 7.5, 50 mM NaCl, 1 mM DTT, 4% glycerol, room temperature, 30 min; GST-TFs on glutathione beads, 16-mer random dsDNA library, 0.1% formaldehyde crosslink after washing; high values mean tight binding
One assay deals with T1, FLI1 (Homo sapiens, UniProt Q01543 1-452).
T1 sequence: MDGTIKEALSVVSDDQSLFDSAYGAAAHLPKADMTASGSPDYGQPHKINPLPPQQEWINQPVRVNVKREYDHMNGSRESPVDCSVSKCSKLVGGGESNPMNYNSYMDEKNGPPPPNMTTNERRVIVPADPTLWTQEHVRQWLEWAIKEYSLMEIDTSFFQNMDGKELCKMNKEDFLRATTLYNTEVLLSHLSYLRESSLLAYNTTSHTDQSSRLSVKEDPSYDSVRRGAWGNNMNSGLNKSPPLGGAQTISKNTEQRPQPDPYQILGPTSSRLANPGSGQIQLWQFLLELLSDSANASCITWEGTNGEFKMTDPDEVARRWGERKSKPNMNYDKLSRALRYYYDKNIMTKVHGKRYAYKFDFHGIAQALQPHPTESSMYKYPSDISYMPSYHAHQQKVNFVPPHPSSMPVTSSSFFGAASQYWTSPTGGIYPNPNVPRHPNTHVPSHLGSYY
Conditions: protein: recombinant; tags: N-terminal GST; dsDNA, one strand shown. In a few lines: (§1)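 Pools were built from human transcription factors expressed in yeast as GST fusions, captured on glutathione beads and DNA-barcoded, along with a tag-only sample. Incubation with 200 nmole of a 16-mer random double-stranded DNA library lasted 30 min at room temperature in Tris/NaCl/DTT/glycerol buffer, and was followed by washing, 0.1% formaldehyde crosslinking, proximity ligation, PCR amplification and Illumina NextSeq500 sequencing. Binding signal is the quotient of each hexamer's read frequency for a factor and its frequency for the tag-only sample.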

Another assay deals with T2, ELK1 (Homo sapiens, UniProt P19419 1-428).
T2 sequence: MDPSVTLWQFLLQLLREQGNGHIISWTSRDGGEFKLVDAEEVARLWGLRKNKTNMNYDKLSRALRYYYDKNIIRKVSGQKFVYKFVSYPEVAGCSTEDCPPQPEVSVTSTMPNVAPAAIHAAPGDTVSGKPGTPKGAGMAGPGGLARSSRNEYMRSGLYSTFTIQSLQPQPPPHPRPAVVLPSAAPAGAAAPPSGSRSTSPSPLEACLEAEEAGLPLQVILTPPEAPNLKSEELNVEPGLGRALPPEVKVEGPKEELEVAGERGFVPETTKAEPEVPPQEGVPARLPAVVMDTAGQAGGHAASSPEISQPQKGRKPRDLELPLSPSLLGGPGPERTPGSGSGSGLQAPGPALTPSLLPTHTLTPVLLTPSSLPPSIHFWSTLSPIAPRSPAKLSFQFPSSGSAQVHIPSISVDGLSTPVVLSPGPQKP
Conditions: protein: recombinant; tags: N-terminal GST; dsDNA, one strand shown. The procedure, abridged:
as §1

Another assay deals with T3, GABPA (Homo sapiens, UniProt Q06546 1-454).
T3 sequence: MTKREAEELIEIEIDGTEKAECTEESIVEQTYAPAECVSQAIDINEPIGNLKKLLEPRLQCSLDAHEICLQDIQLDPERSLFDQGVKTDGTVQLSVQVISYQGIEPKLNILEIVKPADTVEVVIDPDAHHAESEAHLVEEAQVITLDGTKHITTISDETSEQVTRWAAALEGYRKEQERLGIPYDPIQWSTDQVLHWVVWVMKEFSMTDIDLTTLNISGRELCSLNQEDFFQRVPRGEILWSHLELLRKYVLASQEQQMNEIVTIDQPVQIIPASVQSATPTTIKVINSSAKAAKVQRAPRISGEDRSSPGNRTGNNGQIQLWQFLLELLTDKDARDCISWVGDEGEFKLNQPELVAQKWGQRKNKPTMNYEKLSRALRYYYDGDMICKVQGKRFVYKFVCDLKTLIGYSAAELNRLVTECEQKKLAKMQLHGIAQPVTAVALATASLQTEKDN
The following applies: protein: recombinant; tags: N-terminal GST; dsDNA, one strand shown. The procedure, abridged:
as §1

The next assay has as its target T4, ERG (Homo sapiens, UniProt P11308 1-479).
T4 sequence: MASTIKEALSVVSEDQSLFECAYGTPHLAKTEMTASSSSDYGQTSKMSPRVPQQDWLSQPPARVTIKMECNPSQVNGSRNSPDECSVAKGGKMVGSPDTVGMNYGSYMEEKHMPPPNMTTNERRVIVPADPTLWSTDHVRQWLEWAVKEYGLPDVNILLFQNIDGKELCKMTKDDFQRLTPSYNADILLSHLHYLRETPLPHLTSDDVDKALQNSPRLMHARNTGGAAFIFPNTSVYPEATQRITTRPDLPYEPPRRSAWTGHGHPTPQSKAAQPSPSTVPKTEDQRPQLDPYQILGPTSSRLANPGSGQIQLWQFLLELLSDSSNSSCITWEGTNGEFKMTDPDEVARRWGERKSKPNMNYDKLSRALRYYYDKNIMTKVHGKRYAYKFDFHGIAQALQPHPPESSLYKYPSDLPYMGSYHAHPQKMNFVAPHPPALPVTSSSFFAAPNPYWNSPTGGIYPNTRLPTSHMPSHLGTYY
Conditions: protein: recombinant; tags: N-terminal GST; dsDNA, one strand shown. In a few lines:
as §1

A further assay deals with ELF1 (Homo sapiens, UniProt P32519 1-619). The following applies: protein: recombinant; tags: N-terminal GST; dsDNA, one strand shown. In a few lines: as §1
A further assay deals with T5, EHF (Homo sapiens, UniProt Q9NZC4 1-300).
T5 sequence: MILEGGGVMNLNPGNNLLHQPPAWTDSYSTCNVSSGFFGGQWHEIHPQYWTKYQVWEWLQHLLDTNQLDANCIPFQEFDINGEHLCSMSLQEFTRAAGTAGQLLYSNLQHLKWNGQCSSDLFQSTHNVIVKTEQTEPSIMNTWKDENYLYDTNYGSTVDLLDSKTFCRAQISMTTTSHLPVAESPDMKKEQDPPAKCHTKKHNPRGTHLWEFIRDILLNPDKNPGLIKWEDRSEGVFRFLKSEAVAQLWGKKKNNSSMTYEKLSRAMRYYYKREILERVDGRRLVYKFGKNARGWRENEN
Conditions: protein: recombinant; tags: N-terminal GST; dsDNA, one strand shown. In a few lines: as §1

In the next assay the target is SPI1 (Homo sapiens, UniProt P17947 1-270). The following applies: protein: recombinant; tags: N-terminal GST; dsDNA, one strand shown. In a few lines: as §1
Another assay deals with SPIB (Homo sapiens, UniProt Q01892 1-262). Conditions: protein: recombinant; tags: N-terminal GST; dsDNA, one strand shown. The procedure, abridged:
as §1

The target of the next assay is T6, ELK3 (Homo sapiens, UniProt P41970 1-407).
T6 sequence: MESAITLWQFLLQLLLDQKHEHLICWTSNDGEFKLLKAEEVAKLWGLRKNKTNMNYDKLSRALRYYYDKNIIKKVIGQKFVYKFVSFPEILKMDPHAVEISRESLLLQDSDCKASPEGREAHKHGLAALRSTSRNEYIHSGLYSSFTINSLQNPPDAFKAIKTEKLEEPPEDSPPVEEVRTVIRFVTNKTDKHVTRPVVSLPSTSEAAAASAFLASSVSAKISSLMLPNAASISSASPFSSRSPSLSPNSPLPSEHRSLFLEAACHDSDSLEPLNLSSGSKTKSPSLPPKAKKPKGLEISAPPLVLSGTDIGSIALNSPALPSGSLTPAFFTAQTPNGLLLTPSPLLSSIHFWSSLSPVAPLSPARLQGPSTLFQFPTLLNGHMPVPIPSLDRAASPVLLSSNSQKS
Conditions: protein: recombinant; tags: N-terminal GST; dsDNA, one strand shown. In a few lines:
as §1

Another assay has as its target T7, FEV (Homo sapiens, UniProt Q99581 1-238).
T7 sequence: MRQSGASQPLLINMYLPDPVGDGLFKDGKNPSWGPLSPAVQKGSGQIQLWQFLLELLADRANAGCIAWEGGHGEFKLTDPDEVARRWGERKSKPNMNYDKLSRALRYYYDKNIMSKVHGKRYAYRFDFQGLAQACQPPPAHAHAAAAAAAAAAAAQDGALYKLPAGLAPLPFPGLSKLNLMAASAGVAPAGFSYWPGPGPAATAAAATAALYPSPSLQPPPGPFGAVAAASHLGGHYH
The following applies: protein: recombinant; tags: N-terminal GST; dsDNA, one strand shown. The procedure, abridged:
as §1

The next assay addresses ETV5 (Homo sapiens, UniProt P41161 1-510). The following applies: protein: recombinant; tags: N-terminal GST; dsDNA, one strand shown. In a few lines: as §1
In the next assay the target is HSF1 (Homo sapiens, UniProt Q00613 1-529). Conditions: protein: recombinant; tags: N-terminal GST; chain copies: 3; dsDNA, one strand shown. In a few lines: as §1
Another assay concerns the target T8, SPIC (Homo sapiens, UniProt Q8N5J4 1-248).
T8 sequence: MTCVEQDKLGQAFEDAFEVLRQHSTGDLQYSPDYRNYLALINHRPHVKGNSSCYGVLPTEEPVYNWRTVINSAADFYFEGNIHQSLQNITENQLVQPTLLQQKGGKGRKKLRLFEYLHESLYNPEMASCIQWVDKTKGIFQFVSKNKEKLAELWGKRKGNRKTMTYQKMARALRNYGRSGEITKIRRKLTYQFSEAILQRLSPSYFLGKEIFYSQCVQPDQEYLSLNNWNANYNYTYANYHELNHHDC
Conditions: protein: recombinant; tags: N-terminal GST; dsDNA, one strand shown. The procedure, abridged: as §1

Another assay deals with ELF4 (Homo sapiens, UniProt Q99607 1-663). The following applies: protein: recombinant; tags: N-terminal GST; dsDNA, one strand shown. In a few lines: as §1
The target of a further assay is T9, ELK4 (Homo sapiens, UniProt P28324-2 1-405).
T9 sequence: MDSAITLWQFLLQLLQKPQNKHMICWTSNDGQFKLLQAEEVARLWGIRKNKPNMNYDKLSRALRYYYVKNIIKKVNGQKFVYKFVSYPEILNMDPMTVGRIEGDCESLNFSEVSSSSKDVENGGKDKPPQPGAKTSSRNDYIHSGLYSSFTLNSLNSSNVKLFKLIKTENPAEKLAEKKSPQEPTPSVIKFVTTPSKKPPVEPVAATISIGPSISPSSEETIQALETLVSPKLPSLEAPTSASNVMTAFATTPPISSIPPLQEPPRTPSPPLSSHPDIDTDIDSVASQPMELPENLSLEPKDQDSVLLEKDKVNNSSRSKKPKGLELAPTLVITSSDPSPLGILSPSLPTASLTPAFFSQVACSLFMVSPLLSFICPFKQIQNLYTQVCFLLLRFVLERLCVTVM
The following applies: protein: recombinant; tags: N-terminal GST; dsDNA, one strand shown. In a few lines:
as §1

The target in another assay is T10, ETV2 (Homo sapiens, UniProt O00321 1-342).
T10 sequence: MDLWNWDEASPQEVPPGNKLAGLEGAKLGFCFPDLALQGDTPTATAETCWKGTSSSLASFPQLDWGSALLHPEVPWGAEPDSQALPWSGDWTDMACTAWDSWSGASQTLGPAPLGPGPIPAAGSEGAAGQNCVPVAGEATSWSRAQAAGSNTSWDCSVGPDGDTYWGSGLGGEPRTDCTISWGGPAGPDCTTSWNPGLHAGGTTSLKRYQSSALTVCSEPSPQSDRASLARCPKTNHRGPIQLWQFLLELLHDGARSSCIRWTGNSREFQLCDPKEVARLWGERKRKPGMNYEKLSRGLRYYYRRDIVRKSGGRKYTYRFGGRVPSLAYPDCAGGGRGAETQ
Conditions: protein: recombinant; tags: N-terminal GST; dsDNA, one strand shown. In a few lines:
as §1

A further assay deals with T11, ELF3 (Homo sapiens, UniProt P78545 1-371).
T11 sequence: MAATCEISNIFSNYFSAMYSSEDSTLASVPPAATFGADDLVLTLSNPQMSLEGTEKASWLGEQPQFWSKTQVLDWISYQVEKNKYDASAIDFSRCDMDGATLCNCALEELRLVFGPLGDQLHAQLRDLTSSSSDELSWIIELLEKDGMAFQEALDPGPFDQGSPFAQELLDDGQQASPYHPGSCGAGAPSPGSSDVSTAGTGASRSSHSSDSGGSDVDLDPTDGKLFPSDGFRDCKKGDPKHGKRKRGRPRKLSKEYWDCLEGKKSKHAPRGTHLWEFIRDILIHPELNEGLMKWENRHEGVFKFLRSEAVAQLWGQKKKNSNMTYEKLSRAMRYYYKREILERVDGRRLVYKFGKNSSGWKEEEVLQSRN
Conditions: protein: recombinant; tags: N-terminal GST; dsDNA, one strand shown. In a few lines: as §1

Another assay deals with CRX (Homo sapiens, UniProt O43186 1-299). Conditions: protein: recombinant; tags: N-terminal GST; dsDNA, one strand shown. The procedure, abridged: as §1
A further assay has as its target ETV1 (Homo sapiens, UniProt P50549 1-477). Conditions: protein: recombinant; tags: N-terminal GST; dsDNA, one strand shown. In a few lines:
as §1

Sequence of ELF4 (Q99607 whole entry): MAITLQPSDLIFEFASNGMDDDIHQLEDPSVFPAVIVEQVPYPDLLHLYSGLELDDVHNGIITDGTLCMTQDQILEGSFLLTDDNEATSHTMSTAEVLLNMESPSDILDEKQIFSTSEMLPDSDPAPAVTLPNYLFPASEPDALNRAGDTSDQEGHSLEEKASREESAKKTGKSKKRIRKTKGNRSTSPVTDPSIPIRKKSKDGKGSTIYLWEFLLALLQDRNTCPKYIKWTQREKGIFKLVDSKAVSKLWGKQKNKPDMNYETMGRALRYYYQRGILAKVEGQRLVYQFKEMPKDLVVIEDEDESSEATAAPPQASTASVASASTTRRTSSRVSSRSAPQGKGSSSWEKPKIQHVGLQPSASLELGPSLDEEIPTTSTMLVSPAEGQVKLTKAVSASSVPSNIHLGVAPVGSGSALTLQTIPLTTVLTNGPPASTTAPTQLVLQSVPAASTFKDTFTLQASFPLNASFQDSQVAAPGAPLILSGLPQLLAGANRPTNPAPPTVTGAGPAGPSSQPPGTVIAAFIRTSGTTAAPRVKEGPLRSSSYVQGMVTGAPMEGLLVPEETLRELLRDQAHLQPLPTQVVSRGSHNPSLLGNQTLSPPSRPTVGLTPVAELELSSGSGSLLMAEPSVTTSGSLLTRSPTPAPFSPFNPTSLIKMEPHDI
Sequence of ETV1 (P50549 whole entry): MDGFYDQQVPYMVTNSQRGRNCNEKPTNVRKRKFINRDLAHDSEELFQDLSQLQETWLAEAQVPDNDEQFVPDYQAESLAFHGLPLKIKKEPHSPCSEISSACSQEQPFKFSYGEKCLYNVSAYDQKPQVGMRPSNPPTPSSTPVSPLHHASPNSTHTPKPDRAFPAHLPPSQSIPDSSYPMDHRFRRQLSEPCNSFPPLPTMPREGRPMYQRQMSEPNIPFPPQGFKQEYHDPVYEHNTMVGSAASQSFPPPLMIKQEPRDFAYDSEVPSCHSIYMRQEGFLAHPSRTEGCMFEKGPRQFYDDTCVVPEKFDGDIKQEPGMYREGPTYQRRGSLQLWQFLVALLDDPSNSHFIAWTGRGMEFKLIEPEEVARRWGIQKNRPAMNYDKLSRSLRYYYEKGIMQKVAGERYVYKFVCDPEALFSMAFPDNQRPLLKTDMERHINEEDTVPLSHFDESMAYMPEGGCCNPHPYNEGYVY
Sequence of SPIB (Q01892 whole entry): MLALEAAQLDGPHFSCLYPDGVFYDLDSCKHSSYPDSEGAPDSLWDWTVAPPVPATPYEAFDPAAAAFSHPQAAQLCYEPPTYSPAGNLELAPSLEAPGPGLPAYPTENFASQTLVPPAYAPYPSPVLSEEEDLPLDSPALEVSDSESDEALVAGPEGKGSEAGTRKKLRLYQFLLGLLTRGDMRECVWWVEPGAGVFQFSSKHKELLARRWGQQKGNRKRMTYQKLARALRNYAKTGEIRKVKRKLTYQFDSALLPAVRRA
Sequence of ELF1 (P32519 whole entry): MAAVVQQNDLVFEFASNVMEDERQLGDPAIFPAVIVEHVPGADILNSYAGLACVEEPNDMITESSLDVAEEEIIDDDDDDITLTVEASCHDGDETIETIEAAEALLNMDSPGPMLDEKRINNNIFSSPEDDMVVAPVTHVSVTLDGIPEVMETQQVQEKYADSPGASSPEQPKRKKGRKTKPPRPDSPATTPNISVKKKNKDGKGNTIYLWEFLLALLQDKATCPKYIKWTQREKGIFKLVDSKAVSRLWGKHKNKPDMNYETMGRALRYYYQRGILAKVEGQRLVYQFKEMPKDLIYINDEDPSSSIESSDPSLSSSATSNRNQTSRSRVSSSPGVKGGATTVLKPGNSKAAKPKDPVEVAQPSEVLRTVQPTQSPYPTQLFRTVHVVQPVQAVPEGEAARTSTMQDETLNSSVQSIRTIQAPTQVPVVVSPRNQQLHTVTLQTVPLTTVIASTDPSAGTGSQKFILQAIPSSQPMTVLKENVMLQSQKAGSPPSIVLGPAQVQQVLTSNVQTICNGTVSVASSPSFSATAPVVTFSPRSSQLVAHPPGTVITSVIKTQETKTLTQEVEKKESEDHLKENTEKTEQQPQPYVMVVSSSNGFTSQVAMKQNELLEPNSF
Sequence of CRX (O43186 whole entry): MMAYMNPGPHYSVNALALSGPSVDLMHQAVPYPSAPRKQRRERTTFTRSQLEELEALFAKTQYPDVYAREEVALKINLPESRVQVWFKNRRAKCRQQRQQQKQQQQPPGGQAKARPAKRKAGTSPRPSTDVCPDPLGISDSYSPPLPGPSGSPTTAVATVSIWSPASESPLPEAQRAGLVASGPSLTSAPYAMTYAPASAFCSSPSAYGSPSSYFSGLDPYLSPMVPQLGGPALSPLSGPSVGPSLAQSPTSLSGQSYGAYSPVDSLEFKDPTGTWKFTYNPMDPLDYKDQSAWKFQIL
Sequence of ETV5 (P41161 whole entry): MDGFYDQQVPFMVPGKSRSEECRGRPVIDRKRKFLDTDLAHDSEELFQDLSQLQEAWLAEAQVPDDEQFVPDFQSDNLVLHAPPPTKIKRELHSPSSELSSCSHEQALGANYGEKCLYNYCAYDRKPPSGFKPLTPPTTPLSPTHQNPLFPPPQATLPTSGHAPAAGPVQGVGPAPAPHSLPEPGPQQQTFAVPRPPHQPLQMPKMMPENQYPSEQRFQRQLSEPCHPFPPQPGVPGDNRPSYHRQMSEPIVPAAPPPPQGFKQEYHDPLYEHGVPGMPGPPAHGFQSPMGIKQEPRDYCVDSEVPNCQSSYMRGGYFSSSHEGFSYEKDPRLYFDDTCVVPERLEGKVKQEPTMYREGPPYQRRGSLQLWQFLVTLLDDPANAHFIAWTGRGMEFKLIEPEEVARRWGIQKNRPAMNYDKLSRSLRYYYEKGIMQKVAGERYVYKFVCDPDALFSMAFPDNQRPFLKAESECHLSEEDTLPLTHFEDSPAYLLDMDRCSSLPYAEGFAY
Sequence of HSF1 (Q00613 whole entry): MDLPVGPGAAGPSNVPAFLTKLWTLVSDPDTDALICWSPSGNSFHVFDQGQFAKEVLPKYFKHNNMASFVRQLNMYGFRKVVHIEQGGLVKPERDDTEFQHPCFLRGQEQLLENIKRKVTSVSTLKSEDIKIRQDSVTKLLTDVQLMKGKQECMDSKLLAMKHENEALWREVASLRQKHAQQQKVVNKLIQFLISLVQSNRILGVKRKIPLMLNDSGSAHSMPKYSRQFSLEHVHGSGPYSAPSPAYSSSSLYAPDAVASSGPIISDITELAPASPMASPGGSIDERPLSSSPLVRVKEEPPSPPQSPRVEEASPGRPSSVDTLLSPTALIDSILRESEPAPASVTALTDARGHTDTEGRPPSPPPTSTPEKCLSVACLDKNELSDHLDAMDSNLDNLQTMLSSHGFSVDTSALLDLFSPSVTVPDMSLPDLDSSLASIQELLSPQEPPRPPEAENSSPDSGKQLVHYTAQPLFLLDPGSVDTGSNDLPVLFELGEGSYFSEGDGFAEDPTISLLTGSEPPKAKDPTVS

For the sequence TTGTCC, the binding signal in the assay with FLI1 was 1.47 fold enrichment (6-mer frequency, TF over GST control); with ELK1, 1.32 fold enrichment (6-mer frequency, TF over GST control); with GABPA it was 1.41 fold enrichment (6-mer frequency, TF over GST control); with ERG, 1.4 fold enrichment (6-mer frequency, TF over GST control); in the assay with ELF1 it was 1.3 fold enrichment (6-mer frequency, TF over GST control); with EHF, 1.31 fold enrichment (6-mer frequency, TF over GST control). Also, the binding signal with SPI1 is 1.17 fold enrichment (6-mer frequency, TF over GST control); with SPIB it was 1.34 fold enrichment (6-mer frequency, TF over GST control); with ELK3, 1.43 fold enrichment (6-mer frequency, TF over GST control); in the assay with FEV, 1.34 fold enrichment (6-mer frequency, TF over GST control); in the assay with ETV5, 1.42 fold enrichment (6-mer frequency, TF over GST control); with HSF1, 1.16 fold enrichment (6-mer frequency, TF over GST control). Also, the binding signal with SPIC is 1.3 fold enrichment (6-mer frequency, TF over GST control); with ELF4, 1.26 fold enrichment (6-mer frequency, TF over GST control); with ELK4 it was 1.29 fold enrichment (6-mer frequency, TF over GST control); in the assay with ETV2 it was 1.56 fold enrichment (6-mer frequency, TF over GST control); in the assay with ELF3, 1.24 fold enrichment (6-mer frequency, TF over GST control); with CRX it was 1.16 fold enrichment (6-mer frequency, TF over GST control). Further, in the assay with ETV1, the binding signal was 1.23 fold enrichment (6-mer frequency, TF over GST control).

The values above are taken from paper PMC7862700, “An all-to-all approach to the identification of sequence-specific readers for epigenetic DNA modifications on cytosine”.
